Screens: PubChem, National Center for Advancing Translational Sciences (NCATS)
This excerpt belongs to a sample that is enriched for hits.
Pf Dd2 inh: blocks in vitro growth of P. falciparum Dd2 | hit rate 4.3% among 120,000 | P. falciparum Dd2 growth, SYBR Green, 72 h | AID 1347417 | Potency, µM (series often up to 28.9 µM), without a hit: top-dose activity, negative = inhibition, most hits filed as inhibitors; active = well fitted inhibition curve with a large enough effect;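 note: plate controls were DMSO vehicle for no effect and reference drug for full effect; nearly all actives have a fitted effect of over 65% in size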
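Infected erythrocytes (Dd2, 0.3% parasitemia, 2.5% hematocrit final) are added to compound in RPMI-1640/Albumax II medium, grown 72 h at 37C in low oxygen, then lysed with saponin/Triton-X containing SYBR Green and read by fluorescence.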
Starred values were filed as active, the others as inactive; i = inactive; [ ] = another dose, or the depositor's remark. Potency is the fitted concentration of half-maximal effect.

SMILES	Pf Dd2 inh
O=C(CCC1CCN(c2cc(NC3CC3)ncn2)CC1)N1CCN(c2ccccc2F)CC1	-9.7%
Cc1nc(CN2C(=O)OC3(CCN(C(=O)c4cccnc4)CC3)C2(C)c2ccccc2)cs1 (configuration not stated)	-19.0%
CCc1ccc(NC(=O)CSc2nc(-c3cccc(OC)c3)nc3c2Cc2c(CO)cnc(C)c2O3)cc1	3.55µM*
CC(C)NC(=O)NCc1nnc2n1C(C(=O)N1CCCC1)CC2 (configuration not stated)	38.8%
Cc1ccc(C)c(Nc2nnc(-c3ccc(C)c(S(=O)(=O)N4CCN(C)CC4)c3)c3ccccc23)c1	16.3%
Cc1ccc(NC(=O)C2CC(=O)N(c3n[nH]c4cccc(F)c34)C2)c(C)c1 (configuration not stated)	11.5%
COc1ccc(Cl)cc1NS(=O)(=O)c1cc(Br)cc2c1N(C(=O)C1CC1)CC2	11.3%
CC1CCc2nn3ccn(CC(=O)Nc4cccc(Cl)c4)c(=O)c3c2C1 (configuration not stated)	-29.2%
CC(C)NC(=O)N1CC2ON=C(C(=O)NCc3cccnc3)C2C1 (configuration not stated)	-3.3%
COc1ccc(C(=O)Nc2c(C(=O)c3ccc(F)cc3)oc3ccccc23)cc1	55.5%
O=C1NCc2ccccc2CC12CCCN2Cc1ccc(Cl)cc1 (configuration not stated)	-13.1%
Cc1cc(NC(=O)N2C[C@@H](F)C[C@H]2C(=O)N2CCCCC2)ccc1Br	i
CC1=C(C(=O)OC(C)(C)C)C(c2ccccc2)N2C(CC(=O)N3CCCC3)=CSC2=N1 (configuration not stated)	-16.9%
CCc1ccc(NC(=O)CN(c2ccc(Cl)cc2)S(=O)(=O)c2ccsc2C(=O)OC)cc1	11.2µM*
CC#CCn1cc2c3c(cccc31)[C@H](CC(C)C)N[C@H](C(=O)NCc1ccc(OC)cc1)C2	-29.9%
CC(C)(Oc1nn(CC2CCOCC2)c2ccccc12)C(=O)NCC1CCOCC1	37.3%[44.1 µM]
Cc1nc2ccc(C(=O)N3C[C@@H](CN4CCCCC4)[C@@H](CO)C3)cc2s1	-17.6%
Cc1noc(C)c1Cn1cnc(-c2ccccc2)c1-c1ccc(CO)o1	-10.7%
Cc1c(/C=C(\C#N)C(=O)Nc2cccc(Cl)c2)c2ccccc2n1Cc1ccccc1Cl	3.16µM*
Cc1cc(F)ccc1-c1[nH]nc2ncc(-c3c(C)noc3C)nc12	-9.1%[44.1 µM]
Cc1nn(-c2ccc(C(C)C)cc2)c(C)c1[C@@H]1C=C[C@@H](NC(=O)Nc2ccc(Cl)cc2)C1	-2.6%
O=C(c1ccccc1)N1CC[C@H]2COC(=O)N2c2cc(F)ccc2C1	17.8%[44.1 µM]
Cc1ccc(C2Cn3nnc(-c4noc(C5CCCCC5)n4)c3CO2)cc1 (configuration not stated)	-20.5%
COc1ccc(CN2Cc3[nH]cnc3C[C@H]2C(=O)NC2CCCCC2)c2ccccc12	11.2µM*
O=C(c1ccncn1)N1CC(F)(F)C[C@H]1c1nc(C2CC2)no1	-24.1%
SMILES	Pf Dd2 inh
COc1ccc(O)c(CN2CCC(CO)(Cc3ccccc3Cl)CC2)c1	8.91µM*
CNC(=O)[C@@H](c1ccccc1OC)N1CCC[C@H]1C(=O)N(C)CCN(C)C	4.8%[44.1 µM]
CCn1nc(-c2ccccc2CN2CCOCC2)nc1N(C)C	-6.9%
Cc1nc(N2CCC(C(=O)NC3CCCCCC3)CC2)cc(C(F)(F)F)n1	i
COCCN1C(=O)c2ccccc2C(C(=O)Nc2nnc(C)s2)C12CCCCC2 (configuration not stated)	-15.7%
CCOCCn1c(=O)[nH]c2cc(C(=O)NCc3cc(=O)[nH]c(C)n3)ccc21	-9.8%
NC(=O)c1cccc(CN2CCC3(CC2)CC(Cc2ccccc2)=NO3)c1	-4.2%
Cc1cc2cc(-c3c(C)noc3C)nc(-c3cccc([S+](C)(=O)[O-])c3)c2o1	-21.4%[44.1 µM]
COc1ccc(NC(=O)NC[C@H]2O[C@@H]3C[C@@H](CC(=O)N4CCC(F)(F)C4)O[C@@H]3[C@@H]2O)cc1	3.7%
CC(=O)c1ccc(NC(=O)O[C@@H]2CO[C@H]3[C@@H]2OC[C@@H]3NC(=O)Nc2ccccc2)cc1	i
CN(C)C[C@@H]1CN(Cc2cccnc2)C[C@H]1NC(=O)CCn1cccn1	31.0%
O=C(c1cccnc1)N1CCCCC1c1nc(C2CC2)n[nH]1 (configuration not stated)	3.9%
Cc1ccccc1NC(=O)N1CCc2c(c3cc(F)ccc3n2C)C1	i
C=Cc1ccc(CSc2nnc(C)n3c2cc2occc23)cc1	-1.4%
Cc1ccccc1SC1CCN(c2cc(C3CC(O)C3)ncn2)CC1 (configuration not stated)	-4.0%
C[C@H]1[C@@H]2[C@@H](O)C([C@H](C)C(=O)NCc3cccnc3)CC[C@@]2(C)CC[C@@H]1NC(=O)c1ccc(C#N)cc1 (some centres not stated)	-5.9%
CCN1CCN(CCCNC(=O)Cn2c(-c3cccs3)cc3ccccc32)CC1	-16.5%
COc1ccc(C(=O)N2CC[C@H](c3nnc(-c4ccccc4)o3)C2)cc1	-16.9%[44.1 µM]
Cc1cccc(S(=O)(=O)c2cn(Cc3ccc(F)cc3)c3cc(N4CCOCC4)c(F)cc3c2=O)c1	6.31µM*
CCOc1ccc(C2=NC(c3cccs3)=Nc3ccc(CC)cc3N2)cc1OCC	8.91µM*
CS(=O)(=O)N1CCC(OC2CCN(C(=O)Nc3ccccc3F)CC2)CC1	i
O=C(NC1CCN(c2cc(-c3cccs3)[nH]n2)C1)c1ccc(Br)o1 (configuration not stated)	i
COc1cccc(CNC(=O)c2cc3n(n2)CC(c2ccc4c(c2)OCO4)OC3)c1 (configuration not stated)	i
Cc1cc(C)n(-c2nc3ccccc3nc2Nc2ccc(Cl)cc2Cl)n1	42.7%
O=C1NCc2ccccc2CC12CCCN(Cc1c(Cl)cncc1Cl)C2 (configuration not stated)	-24.1%
SMILES	Pf Dd2 inh
CCOc1ccc(NCc2cccn2-c2nnc(N3CCC(C(=O)NC(C)c4ccccc4)CC3)s2)cc1 (configuration not stated)	i
O=C(N[C@@H]1CCOC[C@H]1OCC1CCC1)c1ccc(-n2cnnc2)cc1	-5.3%
COc1ccc2[nH]c(C(=O)N3CCC4(CC3)CC(O)CCO4)cc2c1 (configuration not stated)	11.2µM*
COCC1CN(C(C)=O)CC12CCN(C(=O)CN1CCCCCC1)CC2 (configuration not stated)	i
N#Cc1ccc(CN2CCc3nc(N4CCc5ccccc5C4)[nH]c(=O)c3CC2)cc1	46.3%[5.79 µM]
Fc1ccc(-c2cc(-c3ccccc3)c3c(n2)-c2ccccc2OC3)cc1	i
CCN(CC)[C@H]1[C@@H]2OC[C@@H](O2)[C@@H](NCC2CCCCC2)[C@@H]1O	10µM*
O=C(CN1CC2CC(C1)[C@H]1CCCC(=O)N1C2)Nc1ccc2c(c1)OCCO2 (some centres not stated)	-5.6%
CNC(=O)[C@@H]1CN(Cc2cccc(Cl)c2F)C[C@H]1CO	-13.1%
COc1ccc(CN2C=C(C(=O)OCc3noc(-c4ccc(C)c(C)c4)n3)C(C)=NS2(=O)=O)cc1	i
CCS(=O)(=O)N(C1CC1)C1CCOC2(CCN(C(=O)Cc3cccc(F)c3)CC2)C1 (configuration not stated)	-4.3%
COC(=O)[C@H](NC(=O)C1=C[C@@H](NC(=O)c2ccc(F)c(Cl)c2)[C@@H](O)[C@H](O)C1)C(C)C	-18.0%
Cc1oc2ccn(Cc3cccc(F)c3)c(=O)c2c1C(=O)N(C)Cc1ccccc1	i
Cc1ccc(CSc2nc(-c3ccccc3C)nc3c2Cc2c(CO)cnc(C)c2O3)cc1	5.01µM*
CC[C@H](C)[C@H](N)C(=O)N1CCC2(CC1)Nc1ccccc1NC2=O	-5.1%
